# Assay outcomes (PubChem BioAssay)
# An excerpt weighted towards active compounds, which were near 2.7% of everything screened.
# gsp antag: antagonizes gsp, the McCune-Albright syndrome mutation | Potency, µM (series often up to 76.9 µM), without a hit: top-dose activity change, negative = inhibition, usual class: inhibitors | 340,000 tested, 0.4% active | gsp-mutant cells, cAMP HTRF, 30 min; calls by dose curve; cell line not stated here;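 note: intracellular cAMP measured with PDE inhibitor Ro 20-1724 present during compound exposure; potency is the fitted concentration of half-maximal effect; % is set by controls: 0 for no effect and ±100 for the full control effect; nearly all actives have a fitted effect of over 65% in size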
#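 G418-selected cells were plated in DMEM/10% FBS for 16-24 h at 37C, then treated with compounds plus the PDE inhibitor […] (300 uM solution added) for 30 min at 37C. Intracellular cAMP was measured by HTRF after 30 min lysis at room temperature.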
# Akt phos inh: blocks phosphorylation of Akt; Neuro2A IGF-stimulated pAkt S473 HTRF, 20 min; active compounds read low; activity change, % for hits at 50 µM; 360,000 tested, 0.32% active; in the data active = activity change below about -80%; inconclusive = mostly about -51% to -80%; note: % is set by controls: 0 for no effect and ±100 for the full control effect
#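 Neuro2A cells (4,500/well, DMEM with 0.5% FBS) were treated with compound at a single 50 µM final concentration, stimulated with 6 nM IGF for 20 min at 37 °C, and lysed. Phospho-Akt Ser473 was read by HTRF as 665/615 ratio ×10^4.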
# ClpP mod: qHTS Assay for Activators of ClpP; ATP-dependent Clp protease proteolytic subunit (Bacillus subtilis (strain 168)), P80244; purified B. subtilis ClpP, FRET peptide cleavage, 20 min; Potency, µM (highest dose often 57.5 µM), inactives show at the highest dose activity change, negative = active; 340,000 tested, 1.9% active; active = well fitted falling curve with a large enough effect; inconclusive = small, poorly fitted or top-dose-only effect; inactive = no such curve, though single readings can be large or run the other way; note: potency is the fitted concentration of half-maximal effect; the source files actives as falling curves though it sought activators and does not explain the sign; nearly all actives have a fitted effect of over 65% in size
# Target sequence (P80244 whole entry, looked up): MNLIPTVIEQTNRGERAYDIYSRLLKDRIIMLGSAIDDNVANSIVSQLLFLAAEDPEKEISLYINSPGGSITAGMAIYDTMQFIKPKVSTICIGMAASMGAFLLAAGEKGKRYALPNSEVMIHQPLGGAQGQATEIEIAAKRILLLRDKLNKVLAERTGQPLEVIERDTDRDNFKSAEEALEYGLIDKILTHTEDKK
#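 FRET quenching reversal measured ClpP activation: 10 microg/mL B. subtilis ClpP at pH 8 with the FRET-FV decapeptide, read at 430 nm after 320 nm excitation. The 20-min minus 0-min signal was scaled between DMSO/no-enzyme wells and ADEP (5.8 microM final).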
# RXFP1 antagonist: antagonists of human relaxin receptor RXFP1; HEK293-RXFP1, relaxin-stimulated cAMP HTRF, 30 min; active compounds read low; activity change, negative = inhibition, % at 57.5 µM; 350,000 tested, 0.59% active;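 active = activity change of -60% or lower, but not beyond a set lower limit; inconclusive = change between -60% and -40%, or beyond the set limit; inactive = change above -40%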; note: % is set by controls: 0 for no effect and ±100 for the full control effect
# gsp ag: activates gsp, the McCune-Albright syndrome mutation | gsp mutant cells, cAMP HTRF, 30 min | Potency, µM (doses to about 76.9 µM), for the others: at the highest dose activation (cAMP increase), usual class: activators | 340,000 tested, 0.13% active | AID 624287; active = well fitted activation curve with a large enough effect; inconclusive = small, poorly fitted or top-dose-only effect, or another doubt; inactive = no such curve, though single readings can be large or run the other way; cell line not stated here;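 note: phosphodiesterase inhibitor Ro 20-1724 added with compounds to block cAMP breakdown; potency is the fitted concentration of half-maximal effect; nearly all actives have a fitted effect of over 60% in size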
#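 Cells in DMEM/10% FBS with G418 were pretreated with compounds in DMSO plus […] (300 uM stock) for 30 min at 37C. cAMP was measured by HTRF (cAMP-d2 plus anti-cAMP antibody-K) after 30 min at room temperature.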
# RXFP1 ag: activates the human relaxin receptor RXFP1. Potency, µM (titrated, usually from 57.5 µM), for the others: at the top dose activation, most hits filed as activators. Q9HBX9. HEK293T-RXFP1 cAMP TR-FRET, 30 min; response scale: percent of porcine relaxin response, buffer zero. 370,000 tested, 0.3% active; active = well fitted activation curve with a large enough effect; inconclusive = small, poorly fitted or top-dose-only effect; note: potency is the fitted concentration of half-maximal effect; % is set by controls: 0 for no effect and ±100 for the full control effect; nearly all actives have a fitted effect of over 60% in size
#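 HEK293 cells stably expressing RXFP1, treated 30 min at 37C with compounds plus PDE4 inhibitor Ro 20174; cAMP measured by HTRF TR-FRET. Normalized to buffer and 29 nM porcine relaxin; EC50 by Hill fit.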
# An asterisk follows results filed as active; i = inactive; ? = inconclusive; nt = not tested or not shown; [ ] = another dose, or the depositor's remark.
SMILES,gsp antag,Akt phos inh,ClpP mod,RXFP1 antagonist,gsp ag,RXFP1 ag
CCC1CCCCN1CC(O)Cn1c2ccccc2n2c(=O)cc(C)c(C#N)c12 (stereo not given),6%,i,28µM*,11,?,2%
Cc1c(NC2(C#N)CCCCC2)c(=O)n(-c2ccccc2)n1C,-8%,i,nt,0,-15%[15.4 µM],-1%
Fc1ccccc1-c1nc(N2CCN(c3cccc(Cl)c3)CC2)c2ccccc2n1,nt,nt,32µM*,nt,nt,-1%
Cc1nnc(SCC(=O)Nc2ccc(Oc3ccccc3)cc2)n1N,14%,i,-2%,1,-5%,0%
COc1cccc(CNC(=O)c2cc3c(=O)n(Cc4cccnc4)ccc3nc2C)c1,nt,nt,?,-12,nt,7%
O=c1c2c(n3cnnc3n1-c1ccccc1)-c1ccccc1CC21CCCCC1,?,-114%*,-1%,0,24%,3%
CC(=O)Oc1ccc(C2OC(=O)c3ccccc3N2C(C)=O)cc1 (stereo not given),?,i,25µM*,-2,-4%,-1%
COc1cc(C(C#N)N2N=C(c3ccccc3)CC2c2ccccc2)ccc1O (stereo not given),-13%,-113%*,-9%,8,3%,2%
CCOC(=O)c1nnn(-c2nonc2-n2cccc2)c1C,-7%,i,1%,-2,17%,-2%
O=C(CSc1nncs1)Nc1cc(S(=O)(=O)N2CCOCC2)ccc1N1CCCC1,9%,i,-15%,0,22µM*,18%
COCCNC(=O)CCCn1c(SCc2ccccc2Cl)nc2c(sc3ccccc32)c1=O,nt,nt,-3%,-15,nt,9%
CCc1ccc2[nH]c(=O)c(CN(CCN(CC)CC)C(=O)Nc3ccccc3OC)cc2c1,9%,i,-10%,2,-1%,-1%
O=C(NCc1ccccc1)c1cccn1-c1nnc(N2CCCCC2)s1,nt,nt,-6%,-4,nt,0%
CC(C)(C)C(=O)Cn1c(=O)n(-c2ccc(Cl)cc2)c(=O)c2c3c(sc21)CCCC3,nt,nt,-1%,nt,nt,0%
Cc1ccc(/C=C/c2nnc(-c3cccc(C)c3)o2)cc1,6%,i,32µM*,-2,?,0%
CN(C)CCNc1oc(-c2cccc(Cl)c2)nc1C#N,0%,i,16µM*,4,12%,3%
COc1ccc2c(c1)c(=O)c(S(=O)(=O)c1ccc(Cl)cc1)cn2C,nt,nt,-7%,-8,nt,-1%
O=c1n(Cc2ccccc2)c2cc(Cl)cnc2n1Cc1ccccc1,-9%,i,28µM*,1,4%,-1%
COc1ccc(OC)c(S(=O)(=O)N2CCC3(CC2)CC(=O)c2ccccc2O3)c1,3%,i,?,-6,-6%[15.4 µM],0%
Cc1ccccc1Cn1c(=O)n(Cc2ccc(Cl)cc2)c(=O)c2cccnc21,nt,nt,25µM*,nt,nt,-1%
COc1ccc(/C=N/NC(=O)c2ccccc2OCc2ccccc2)c(OC)c1,?,i,nt,?,-21%[15.4 µM],1%
O=c1nccc(NCc2ccco2)[nH]1,-1%,-108%*,2%,1,1%,2%
O=C(Nc1ccc2c(c1)OCCO2)C1CCCN(S(=O)(=O)c2cccs2)C1 (stereo not given),-17%,-108%*,1%,-11,-31%,0%
CC(=O)c1c(C)[nH]c(C(=O)OCC(=O)Nc2ccc(Cl)c(S(=O)(=O)N(C)C)c2)c1C,40µM*,i,3%,-21,37%,-1%
Cc1cc2n(n1)C(c1sccc1C)Nc1ccccc1-2 (stereo not given),-8%,i,18µM*,-4,3%,0%
SMILES,gsp antag,Akt phos inh,ClpP mod,RXFP1 antagonist,gsp ag,RXFP1 ag
COc1cccc(NC(=O)CN2C(=O)NC3(CCCc4ccccc43)C2=O)c1 (stereo not given),15%,i,-1%,9,-26%,-1%
CCc1ccc(S(=O)(=O)c2cn(CC)c3cc(N4CCCCC4)c(F)cc3c2=O)cc1,nt,nt,25µM*,-17,nt,7%
COc1ccc(Br)cc1CN(C)C(=O)CNC(=O)c1ccc2ccccc2c1,32µM*,i,nt,-1,9%[15.4 µM],0%
O=C(c1cccc(NS(=O)(=O)c2ccccc2)c1)N1CCN(c2ccccc2)CC1,-18%,i,nt,-117*,24%[15.4 µM],-1%
O=C(CCCn1c(=O)c2cccn2c2ccccc21)NCCc1ccc(Cl)cc1,nt,nt,-3%,-71*,nt,-1%
CC1CCCCN1CCNC(=O)c1ccc(Cn2c(SCc3ccccc3)nc3cccnc32)cc1 (stereo not given),nt,nt,25µM*,-16,nt,7%
CSCC[C@H](NC(=O)COc1ccc(Cl)cc1)c1nc2ccccc2[nH]1,7.9µM*,i,nt,1,4%[15.4 µM],0%
CSC1=NC(NCCCO)c2c(sc3c2CC(C)(C)OC3)N1 (stereo not given),0%,-101%*,11µM*,-12,11%,3%
CCSC1=C(C#N)C(c2ccc(Cl)cc2)C2=C(CCCC2=O)N1 (stereo not given),45µM*,i,-20%,-3,9%,0%
Cc1cc(C(=O)C(C)OC(=O)c2cnccn2)c(C)n1-c1ccccc1 (stereo not given),6%,i,1%,-18,-34%,2%
CCOc1ccc(-c2cn3c(n2)sc2cc(C(=O)NCCC4=CCCCC4)ccc23)cc1,nt,nt,-20%,2,nt,1%
c1ccc(CCNCCCOc2cccc3ccccc23)cc1,4%,i,nt,-95*,-40%,1%
COc1ccc(-c2nnc(NC(=O)C3CCCO3)s2)cc1 (stereo not given),5%,i,13µM*,-11,7%,0%
S=c1[nH]nc(-c2ccncc2)n1/N=C/c1cn(-c2ccccc2)nc1-c1ccccc1,-3%,i,0%,-36,?,3%
CCc1ccc(-c2cc(C(=O)N/N=C/c3ccccn3)[nH]n2)cc1,-8%,i,nt,-11,16%[15.4 µM],0%
O=C1CCC(C(=O)Nc2cccc(S(=O)(=O)Nc3ccccc3F)c2)=NN1,-9%,i,nt,-7,4%,nt
Cc1ccc(-c2nnc(N3CCC(C)CC3)c3ccccc23)cc1,25µM*,i,0%,-11,-61%,0%
O=C(NNc1c(Cl)cccc1Cl)c1sc2ccccc2c1Cl,nt,nt,0%,nt,nt,nt
CN(C)c1ccc(/C=N/NC(=O)CCC(=O)NCc2ccccc2)cc1,-10%,i,10µM*,13,3%,0%
Cc1ccc(OCC(=O)N/N=C/C=C/c2ccco2)c(Br)c1,-1%,i,-1%,-76*,-17%,0%
CCN(CC)c1nc(N(CC)CC)[nH]c(=O)n1,0%,i,5%,-8,18%,nt
CCCCn1nnnc1C1(C)CCC(=O)N1Cc1cccc(F)c1 (stereo not given),nt,i,-4%,nt,nt,nt
